Only some compounds are listed: those with a hit (about 2.4% of all), similar ones and a draw of the others.
SENP7 block = SENP7 protease inhibitors, primary screen, biochemical, luminescence, uHTS | Sentrin-specific protease 7 (Homo sapiens), Q9BQF6 | inhibition, % at 5 µM | actives 1.5% (n = 330,000) | recombinant SENP7, Z-RLRGG-aminoluciferin luminescence, 40 min;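 active = inhibition above about 50% at the single test dose, limit read from the data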;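 also: plate controls were DMSO with enzyme for no effect and no enzyme buffer wells for full effect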
SENP8 block-1 = human SENP8 protease inhibitors, primary screen, biochemical, fluorescence, Nedd8 protein substrate, uHTS; Sentrin-specific protease 8 (Homo sapiens), Q96LD8; recombinant SENP8; inhibition, % at 20 µM; actives 0.64% (n = 360,000); AID 602440, 2012; in the data active = inhibition mostly above about 40%, no sharp cut-off; inactive = mostly below about 27%
Platelet DG rel = inhibitors of platelet dense granule secretion, primary screen, cell-based, MLPCN, human platelets. AID 1663, 2009. human platelet-rich plasma, SFLLRN dense granule ATP release, luminescence. inhibition, %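 (compounds screened at 7.5 µM in platelet-rich plasma)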. actives 0.22% (n = 300,000);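 active = mean replicate score, as percent of positive control, at or above 50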
SENP8 block-2 = SENP8 protease inhibitors, primary screen, biochemical, luminescence; Sentrin-specific protease 8 (Homo sapiens), Q96LD8; purified SENP8, Z-RLRGG-aminoluciferin cleavage; inhibition, % at 10 µM; actives 1.2% (n = 330,000); in the data active = inhibition above about 50%
SENP6 block = SENP6 protease inhibitors, primary screen, biochemical, luminescence, uHTS | Sentrin-specific protease 6 (Homo sapiens), Q9GZR1 | Recombinant SENP6 catalytic domain, aminoluciferin luminescence | inhibition, % at 10 µM | actives 1.8% (n = 330,000) | AID 2599, 2010;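 active = inhibition above about 50% at the single tested dose, limit read from the data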;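 also: plate controls were DMSO wells with enzyme for no effect and DMSO wells lacking enzyme for full effect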
Target sequence (Q9GZR1 628-1112 limits assumed): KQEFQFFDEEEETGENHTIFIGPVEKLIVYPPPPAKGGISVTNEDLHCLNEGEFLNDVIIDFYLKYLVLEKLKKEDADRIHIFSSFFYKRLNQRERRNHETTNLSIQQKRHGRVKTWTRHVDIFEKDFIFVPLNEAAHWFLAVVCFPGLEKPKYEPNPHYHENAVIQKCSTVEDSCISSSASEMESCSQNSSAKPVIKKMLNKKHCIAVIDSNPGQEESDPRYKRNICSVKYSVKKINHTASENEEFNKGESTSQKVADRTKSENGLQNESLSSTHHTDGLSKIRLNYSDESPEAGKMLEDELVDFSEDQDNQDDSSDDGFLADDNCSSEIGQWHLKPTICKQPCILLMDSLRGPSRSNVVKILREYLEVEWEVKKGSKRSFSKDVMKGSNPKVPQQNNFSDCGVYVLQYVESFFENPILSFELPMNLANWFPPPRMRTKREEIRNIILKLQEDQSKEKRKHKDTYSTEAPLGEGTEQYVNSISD
SENP8 confirm = SENP8 protease inhibitors, retest, confirmation, biochemical, luminescence, single concentration; shares compounds with SENP7 block; Recombinant SENP8, Z-RLRGG-aminoluciferin luminescence, 60 min; inhibition, % at 12.5 µM; actives 40% (n = 6,200); AID 488912, 2010;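 active = mean inhibition across replicates above about 50%, limit read from the data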
SENP6 conf = SENP6 protease inhibitors, confirmation, biochemical, luminescence, single concentration | AID 488915, 2010 | inhibition, % at 12.5 µM | shares compounds with SENP7 block | recombinant SENP6, Z-RLRGG-aminoluciferin luminescence | actives 58% (n = 6,200)
SENP7 confirm = SENP7 protease inhibitors, retest, confirmation, biochemical, luminescence, single concentration; shares compounds with SENP7 block; recombinant SENP7, Z-RLRGG-aminoluciferin luminescence, 40 min; inhibition, % at 12.5 µM; actives 69% (n = 6,200); AID 488917, 2010
Casp3 select = caspase-3 protease inhibitors, confirmation, selectivity assay for SENP inhibitor project, biochemical, single concentration | shares compounds with SENP7 block | purified caspase-3, Z-DEVD-aminoluciferin luminescence, 60 min | inhibition, % at 12.5 µM | actives 60% (n = 6,200) | AID 488918, 2010;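 active = mean inhibition above about 50%, limit read from the data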;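 also: plate controls were enzyme with DMSO for no effect and wells without caspase-3 for full effect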
SENP luc ctr = luminescence interference (SENP counter-screen). shares compounds with SENP7 block. Pre-incubated SENP8/Z-RLRGG-aminoluciferin, luciferase luminescence interference. inhibition, % at 12.5 µM. actives 39% (n = 6,200). AID 488919;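 active = mean inhibition above about 50% when retested at one dose, limit read from the data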;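 also: plate controls were DMSO wells with completed reaction for no effect and substrate without enzyme for full effect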
An asterisk follows results filed as active; x = not tested or not shown.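 The calls were made as follows, unless noted: active = mean inhibition above about 50% in the one-dose retest (limit read from the data); inactive = the rest.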

SMILES	SENP7 block	SENP8 block-1	Platelet DG rel	SENP8 block-2	SENP6 block	SENP8 confirm	SENP6 conf	SENP7 confirm	Casp3 select	SENP luc ctr
Cc1ccc(C(=O)CNc2ccccc2)cc1	-4	22	-1	6	11	x	x	x	x	x
CCOC(=O)c1c(NC(=O)CN2CCN(c3ccc(Cl)cc3)CC2)sc(C)c1C	55*	-18	-11	-9	-15	-1	5	8	4	2
CCOC(=O)c1sc(NC(=O)CNC(=O)Cn2cnc3sc(C)c(C)c3c2=O)nc1C	-6	16	0	-4	2	x	x	x	x	x
Nc1cccc2c(O)cccc12	23	-391	0	30	68*	8	24	10	9	1
c1ccc(-c2nc3ccccc3[nH]2)cc1	76*	-12	2	71*	76*	73*	66*	90*	84*	69*
COc1c(O)ccc(/C=C(\C#N)c2nc3ccccc3[nH]2)c1[N+](=O)[O-]	14	-22	-10	14	54*	27	28	59*	23	48
O=C(COC(=O)c1cccs1)Nc1cccc(S(=O)(=O)NC2=NCCCCC2)c1	5	12	1	-3	-6	x	x	x	x	x
CCNC(=S)NNC(=S)NCc1ccccc1	5	5	21	-3	-7	x	x	x	x	x
Cc1ccc(C(=O)ONc2ccc(N=NC(=O)c3ccccc3O)cc2)cc1	-2	32	1	24	20	x	x	x	x	x
CC(C)(C)c1cc[n+](C2=C([O-])c3ccccc3C(=O)/C2=N\S(=O)(=O)c2cccs2)cc1	35	106*	11	51*	66*	51*	75*	39	6	-3
Cc1cc(C)nc(NC(=O)/C=C/c2ccc(Cl)cc2Cl)c1	59*	15	12	62*	76*	10	18	79*	34	11
Cc1cccc(-c2cc3nc4c(c(N5CCOCC5)n3n2)CCCC4)c1	5	-198	7	53*	65*	60*	51*	50	48	13
O=C(CCCCCN1C(=O)[C@@H]2Cc3ccccc3CN2C1=O)NCCc1ccccc1	-3	-3	-5	-2	-7	x	x	x	x	x
O=C(c1ccc([N+](=O)[O-])cc1)c1cc2ccc(O)cc2oc1=O	71*	12	14	78*	83*	23	65*	6	71*	7
CCC1(c2ccc(F)cc2)NC(=O)N(CC(=O)N(C)C2CCS(=O)(=O)C2)C1=O (stereo not given)	-9	6	-8	-4	0	x	x	x	x	x
O=[N+]([O-])c1ccc(/C=C/c2ccc3cccc(O)c3n2)cc1	53*	22	-8	34	45	0	5	6	11	7
COc1ccc(S(=O)(=O)N2CCOCC2)cc1NC(=O)COC(=O)c1ccc([N+](=O)[O-])s1	33	37	x	67*	53*	-6	83*	35	3	3
O=C(Nc1cccc(Oc2ccc(C(=O)O)c(C(=O)O)c2)c1)c1ccc(-c2ccccc2)cc1	2	7	11	44	72*	51*	39	64*	50*	68*
Cc1ccc(S(=O)(=O)N(CCCO)CC(O)CON=C2c3ccccc3-c3ccccc32)cc1 (stereo not given)	11	-8	19	9	-4	x	x	x	x	x
CC(C)C(=O)Nc1ccc(Cl)cc1-c1nc2ccccc2[nH]c1=O	-4	-26	2	1	20	x	x	x	x	x

From PubChem BioAssay
